# Compound activity: PubChem BioAssay, National Center for Advancing Translational Sciences (NCATS)
# Coupling enz: counter-screen for Giardia aldolase inhibitors: coupling enzyme system. 290,000 tested, 0.67% active. AID 2472. coupling enzyme system counterscreen, AmpLite Red fluorescence. activity change, negative = inhibition, % at 58.2 µM, hits read low; in the data active means activity change below about -30%
#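 First, compound is pin-transferred into glyceraldehyde-3-phosphate coupling-enzyme reagent at 57.5 uM final and held 10 min at RT. Next, substrate, coupling system and AmpLite Red are added. After 20 min RT, fluorescence (525/598 nm) is read.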
# Sfp inh: inhibitors of Bacillus subtilis Sfp phosphopantetheinyl transferase; Q9F4F7; Biochemical Sfp PPTase activity, qHTS; Potency, µM, without a hit: largest response in the series, negative = inhibition, most hits filed as inhibitors; 310,000 tested, 3.5% active; AID 1490;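 further: the enzyme is Sfp with the accession as filed and its product quenches rhodamine fluorescence; potency means the concentration at half of the fitted maximal effect; 0% = enzyme reaction without inhibitor and -100% = no enzyme wells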
#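 With Hepes-Na pH 7.6 buffer containing 10 mM MgCl2, Sfp (15 nM) modified BHQ-2-YbbR (12.5 uM) using rhodamine-CoA (5 uM). Two reads 30 minutes apart at 525/598 nm yielded each well's rate.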
# ALDH1A1 inh: ALDH1A1 (human) enzyme inhibition; Purified ALDH1A1, NADH fluorescence, propionaldehyde substrate; Potency, µM (top dose mostly 75.3 µM), without a hit: at the highest dose activity, negative = inhibition, most hits filed as inhibitors; 220,000 tested, 7.3% active; AID 1030; active means well fitted inhibition curve with a large enough effect, not every such curve was filed as active; inconclusive means small, poorly fitted or top-dose-only effect, or another doubt; inactive means no such curve, though single readings can be large or run the other way;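 further: potency means the concentration at half of the fitted maximal effect; plate controls were no enzyme wells and a reference inhibitor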
# JMJD2E inh: blocks human JMJD2E demethylase activity; 230,000 tested, 1.6% active; Potency, µM (titrated, usually from 57.1 µM), inactives show top-dose activity change, negative = inhibition, hits mostly inhibitors; JMJD2E catalytic domain, FDH-coupled NADH fluorescence (FDH is formaldehyde dehydrogenase); B2RXH2; active means well fitted inhibition curve with a large enough effect, not every such curve was filed as active; inconclusive means small, poorly fitted or top-dose-only effect, or another doubt; inactive means no such curve, though single readings can be large or run the other way;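 further: potency means the concentration at half of the fitted maximal effect; 0% = wells with enzyme and -100% = buffer wells without enzyme; nearly all actives have a fitted effect of over 50% in size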
# Target sequence (B2RXH2 1-337 limits assumed): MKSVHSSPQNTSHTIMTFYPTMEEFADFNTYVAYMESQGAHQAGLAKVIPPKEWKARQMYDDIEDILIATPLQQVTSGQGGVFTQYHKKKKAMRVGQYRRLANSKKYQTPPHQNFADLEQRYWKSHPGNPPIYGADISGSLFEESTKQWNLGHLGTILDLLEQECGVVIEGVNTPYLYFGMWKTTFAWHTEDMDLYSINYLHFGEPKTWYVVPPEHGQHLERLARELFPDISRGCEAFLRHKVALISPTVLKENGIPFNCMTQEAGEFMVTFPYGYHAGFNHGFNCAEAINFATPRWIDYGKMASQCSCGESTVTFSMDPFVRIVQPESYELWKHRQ
# NPSR antag: antagonists of human neuropeptide S receptor cAMP signaling; CHO-NPSR cells, cAMP TR-FRET, antagonist mode; Potency, µM (top dose mostly 38.3 µM), inactives show at the highest dose activity change, negative = inhibition, most hits filed as inhibitors; 220,000 tested, 1% active; AID 1461; further: potency means the concentration at half of the fitted maximal effect; nearly all actives have a fitted effect of over 50% in size
# Target sequence (Q6W5P4 whole entry, looked up): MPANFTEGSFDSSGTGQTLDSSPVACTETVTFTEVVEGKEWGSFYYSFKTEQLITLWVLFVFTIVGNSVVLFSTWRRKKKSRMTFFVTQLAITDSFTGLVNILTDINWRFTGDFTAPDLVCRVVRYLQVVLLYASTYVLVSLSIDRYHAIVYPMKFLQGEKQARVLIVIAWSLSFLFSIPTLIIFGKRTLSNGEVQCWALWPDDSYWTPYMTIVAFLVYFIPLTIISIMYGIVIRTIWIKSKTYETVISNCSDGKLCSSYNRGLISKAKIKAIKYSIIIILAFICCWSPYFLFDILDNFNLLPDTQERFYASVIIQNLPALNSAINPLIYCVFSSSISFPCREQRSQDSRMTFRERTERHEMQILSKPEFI
# RGS12 GoLoco inh: RGS12 GoLoco-Gai1 interaction inhibition | 230,000 tested, 0.44% active | AID 880 | P63096 | Gai1:RGS12 GoLoco peptide FP, rhodamine, 10 min | Potency, µM (highest dose often 61.6 µM), inactives show at the highest dose activity, negative = inhibition, actives largely listed as inhibitors; active means well fitted inhibition curve with a large enough effect, not every such curve was filed as active; inactive means no such curve, though single readings can be large or run the other way; further: potency means the concentration at half of the fitted maximal effect; nearly all actives have a fitted effect of over 30% in size
# * hit, by the source's call; ? = inconclusive; . = not tested or not shown; ! = not active in a repeat; [ ] = dose if it differs, or a comment. Compounds with a hit are over-represented: about 8.5% of the library has one in this group of screens. Unless noted, the call rests on the fitted dose curve; in most records, active means well fitted curve in the direction sought with a large enough effect; inconclusive means small, poorly fitted or top-dose-only effect, or another doubt; inactive means no such curve, though single readings can be large; an effect the other way counts as inactive or inconclusive. Unless noted, on the % scale 0 is the no-effect control and ±100 the full control effect.
SMILES,Coupling enz,Sfp inh,ALDH1A1 inh,JMJD2E inh,NPSR antag,RGS12 GoLoco inh
Cc1cccc(NC(=O)c2sc3nc4c(c(-c5cccs5)c3c2N)CN(C)CC4)c1,-1,?,14µM*,-8%,-21%[46.1 µM],42%
C=C1c2cccc(O)c2C(O)=C2C(=O)[C@]3(O)C(O)=C(C(N)=O)C(=O)C(N(C)C)C3C(O)C12 (some centres not stated),-5,-45%,7%,8.9µM*,.,-15%
O=C(Nc1nc(-c2ccccc2)cs1)c1ccc(Br)o1,1,25µM*,?,-18%,-26%[46.1 µM],30%
CCCN(CC(=O)Nc1ccccc1C)C(=O)COc1ccc2c(c1)CCC2,.,1%,.,.,.,.
CCOC(=O)c1c(O)c2ccccc2oc1=O,-1,12%,?,-17%,-22%,3%
COc1ccc(-c2cc(C(F)F)n3ncc(C(=O)N4CCCc5ccccc54)c3n2)cc1,2,20%,11%,?,-26%,10%
C/C(=N\Nc1cccc2cccnc12)c1ccc(N)cc1,-9,?,8.9µM*,?,-11%,42%
O=C(N/N=C/c1coc2ccccc2c1=O)c1cc(O)cc(O)c1,-1,22%,?,2%,9%,7%
CCCCn1c(=O)n(CC(O)c2ccccc2)c(=O)c2c1ncn2C1CCCC1 (configuration not stated),1,2%,10µM*,-1%,-19%[46.1 µM],-14%
Oc1ccccc1NCC(O)Cn1ccc2ccccc21 (configuration not stated),2,-27%,14µM*,?,7%[46.1 µM],.
Cc1cccc(C#Cc2ccccc2)n1,0,50µM*!,-8%,13µM*!,4%[46.1 µM],5%
COc1ccc(OCC(=O)Nc2ccc(N3CCOCC3)cc2)c([N+](=O)[O-])c1,0,8%,28µM*,6%,-1%,-2%
C=CCOc1ccc(C2=NOC(C(=O)Nc3ccc4c(c3)OCCO4)C2)cc1OC (configuration not stated),2,10%,.,.,.,.
Nc1cc(S(=O)(=O)Nc2ccccc2Cl)ccc1N1CCOCC1,2,-5%,8%,-15%,7%,11%
C=CSc1sc(Cl)c(N2CCOCC2)c1[N+](=O)[O-],3,?,?,3%,-10%,11%
CCN1/C(=C\C=C(C(C)=O)C(C)=O)Sc2ccccc21,-1,-2%,-6%,-3%,-18%,19%
Oc1c(C(c2ccccc2)N2CCc3ccccc3C2)sc2ncnn12 (configuration not stated),-5,79µM*,7.1µM*,-2%,-19%[46.1 µM],-11%
CCn1cc(C(=O)NCCC(C)C)c(=O)c2cc(S(=O)(=O)N3CCCCC3)ccc21,0,-4%,.,.,.,.
COc1ccc(Cc2nnc(SCC(=O)Nc3ccccc3C#N)o2)cc1,.,7%,.,.,.,.
COc1ccc([N+](=O)[O-])c(OC)c1C(=O)NC(=O)Nc1nc(C)cc(C)n1,-8,3%,-1%,-1%,-21%,11%
COc1ccccc1C(=O)C1CCCN(C(=O)c2cc(C(C)C)no2)C1 (configuration not stated),-2,24%,-8%,-7%,4%,6%
CCOC(=O)C1=C(CSc2nc(-c3ccncc3)ccc2C#N)OC(N)=C(C#N)C1c1ccc(OC)cc1 (configuration not stated),-8,?,?,-13%,-27%[46.1 µM],35%
CCCOC(=O)C1=C(C)N(C)C(=O)NC1c1cc2c(cc1Br)OCO2 (configuration not stated),1,8%,.,.,.,.
COc1ccc(C(=O)n2nc(-c3ccco3)nc2SC)cc1OC,1,?,28µM*,-27%,-16%[46.1 µM],-10%
CCOc1cccc(C(=O)NC(=S)Nc2ccc(N3CCCC3)cc2)c1,-9,?,7.1µM*,-8%,-9%[46.1 µM],5%
SMILES,Coupling enz,Sfp inh,ALDH1A1 inh,JMJD2E inh,NPSR antag,RGS12 GoLoco inh
Cc1ccc(-n2c(Cc3cccn3C)nnc2SCC(=O)NC2CCCCC2)cc1,2,-4%,-1%,-3%,-27%[46.1 µM],2%
COc1ccccc1NC(=O)CN1C(=O)C2(OCCCO2)c2ccccc21,5,19%,22µM*,0%,-10%[46.1 µM],2%
O=C(c1ccc2c(c1)OCO2)C1CCCN(Cc2ccc(OC(F)F)cc2)C1 (configuration not stated),2,8%,.,.,.,.
Cc1ccc(SCC(=O)OCn2nnc3ccccc3c2=O)cc1C,0,-1%,-1%,5%,10%,0%
O=C(CN(Cc1ccc2c(c1)OCO2)C(=O)CSc1nc2ccccc2o1)NC1CCCCC1,0,79µM*,?,6%,?,9%
S=C(c1ccc(-c2ccc(Cl)cc2)o1)N1CCCCC1,0,20µM*,?,-5%,-9%[46.1 µM],-7%
Cc1ccc(S(=O)(=O)N[C@H](C(=O)OCC(=O)N2N=C(c3ccc(Cl)cc3)CC2c2ccco2)C(C)C)cc1 (some centres not stated),-5,79µM*,5%,?,-25%,-2%
CCN(CC)S(=O)(=O)c1cc(NC(=O)COC(=O)c2ccc(NC(=O)CC#N)cc2)ccc1C,4,0%,5%,4µM*,1%,23%
COc1cccc(S(=O)(=O)Nc2ccc(C(=O)N3CCCCCC3)cc2)c1,2,-20%,22µM*,6%,39%,-3%
COc1ccc(Br)cc1/C=c1\sc2nc(-c3ccco3)nn2c1=O,0,?,28µM*,-8%,-23%[46.1 µM],38%
COc1cc(OC)cc(C(=O)NCC2CCCN(C(=O)c3oc(C)cc3C)C2)c1 (configuration not stated),-2,18%,.,.,.,.
CC(CC=O)CCCC(C)(C)O (configuration not stated),.,15%,.,.,.,.
Cc1cccc(NC(=S)N/C(=N/S(=O)(=O)c2ccccc2)c2ccccc2)c1,5,?,22µM*,5%,-15%[46.1 µM],4%
COc1cc(CCC(=O)OCC(=O)Nc2ccc(F)cc2F)cc(OC)c1OC,0,8%,.,.,.,.
Nc1c(Br)cc(Br)cc1CNC1CCC(O)CC1 (configuration not stated),0,16%,-1%,2%,.,20µM*!
COc1ccc(CN2CCN(CCCc3ccccc3)C(CCO)C2)c(OC)c1 (configuration not stated),2,-1%,.,.,.,.
Cc1ccc(C)c(CNS(=O)(=O)c2c(C)[nH]c(C)c2C(=O)N2CCCCC2)c1,-3,7%,.,.,.,.
O=c1c2ccccc2nnn1CSc1nnc2sc3ccccc3n12,2,-9%,13µM*,1%,-5%[46.1 µM],3%
COc1ccc(NC(=S)Nc2cc(C)[nH]n2)cc1Cl,2,?,.,2%,-16%,-20%
O=C(Nc1ccc([N+](=O)[O-])cc1)Nc1ccc(OC(F)F)c(Cl)c1,0,-4%,-1%,-4%,10µM*,-3%
CCOC(=O)CSc1nc(C)cc(C)n1,1,-3%,5%,2%,-2%[46.1 µM],8%
CCn1cc(C(=O)NCC2CCCO2)c(=O)c2cc(S(=O)(=O)N3CCC(C)CC3)ccc21 (configuration not stated),-1,-10%,-2%,0%,-11%[46.1 µM],0%
